# A selection: hits, their analogues and other compounds. The true share with any hit is near 11%.
# Pf growth 48h: inhibits P. falciparum growth in the first generation, 48 h; P. falciparum luciferase growth in erythrocytes, 48 h; Potency, µM (titrated, usually from 28.7 µM), without a hit: at the highest dose activity change, negative = inhibition, usual class: inhibitors; hit rate 5.9% among 310,000; AID 504832
#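 Luciferase-expressing parasites in RBCs, 2% Hct / 0.1% parasitemia final; RPMI 1640 + 0.5% Albumax; 37 C, 5% CO2, one generation; luminescence read-out, lower signal = inhibition.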
# AmpC no deterg: AmpC beta-lactamase inhibition without detergent; P00811; AmpC nitrocefin hydrolysis, absorbance 480 nm, 0.0001% Triton; Potency, µM (top dose mostly 57.1 µM), for the others: top-dose activity change, negative = inhibition, actives largely listed as inhibitors; hit rate 0.52% among 330,000; AID 485341;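 further: plate controls were no compound for no effect and no enzyme for full effect; nearly all actives have a fitted effect of over 20% in size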
# Target sequence (P00811 whole entry, looked up): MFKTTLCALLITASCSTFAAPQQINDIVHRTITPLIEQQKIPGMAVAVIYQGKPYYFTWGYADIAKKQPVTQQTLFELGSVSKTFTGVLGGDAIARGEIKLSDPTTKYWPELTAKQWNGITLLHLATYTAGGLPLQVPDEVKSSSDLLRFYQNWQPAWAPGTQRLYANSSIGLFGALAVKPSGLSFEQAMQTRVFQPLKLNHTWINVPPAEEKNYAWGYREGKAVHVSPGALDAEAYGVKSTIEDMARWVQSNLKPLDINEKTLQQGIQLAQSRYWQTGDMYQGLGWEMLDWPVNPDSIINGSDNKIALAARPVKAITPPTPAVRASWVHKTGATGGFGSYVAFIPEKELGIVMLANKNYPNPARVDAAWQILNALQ
#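 AmpC (5.3 nM in the dispensed reagent) in 20 mM phosphate pH 7.0 with 0.01% (detergent screen) or 0.0001% Triton X-100 was preincubated with compounds for 15 min at room temperature. Nitrocefin was then added from an 800 uM solution, and hydrolysis was followed at 480 nm.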
# AmpC inh detg: AmpC beta-lactamase inhibition with detergent present; P00811; AmpC hydrolysis of nitrocefin, absorbance 480 nm, 0.01% Triton; Potency, µM (highest dose often 114 µM), without a hit: at the top dose activity change, negative = inhibition, hits mostly inhibitors; hit rate 0.041% among 370,000; AID 485294;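 further: 0% = no-compound wells and -100% = no-enzyme wells; nearly all actives have a fitted effect of over 25% in size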
#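 20 mM phosphate pH 7.0 + 0.01% (detergent screen) or 0.0001% Triton X-100; 5.3 nM AmpC reagent; cpd preinc 15 min RT; nitrocefin (800 uM stock) to start; A480 q20 s × 4 min; Activity was normalised to no-enzyme and no-compound control wells.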
# HCV inhibitor: HCV inhibition; Huh7.5.1 HCVcc-Cre infection, luciferase reporter, 44 h; Potency, µM (doses to about 41.8 µM), inactives show at the top dose activity change, negative = inhibition, most hits filed as inhibitors; hit rate 3.4% among 340,000; AID 651820
#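 Infectious HCV cell culture screen: compound-treated cells (1,000/well, pre-plated 4 h) are infected with HCVcc-Cre at roughly 0.5 moi and grown 44 h. Infection is quantified by luciferase signal after 15 min substrate incubation at room temperature.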
# Pf growth 96h: P. falciparum growth inhibition at 96 hours; AID 504834; P. falciparum luciferase reporter growth, 96 h; Potency, µM (series often up to 28.7 µM), inactives show at the highest dose activity change, negative = inhibition, most hits filed as inhibitors; hit rate 6.9% among 320,000
#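 P. falciparum expressing integrated firefly luciferase grown in erythrocytes (2% hematocrit, 0.05% parasitemia final) with compounds for 96 hours at 37 C, 5% CO2. Growth inhibition read as loss of luminescence after adding luciferase detection reagent.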
# AMA1 RON2 block: disrupts binding of P. falciparum AMA1 to RON2. hit rate 0.2% among 360,000. AlphaScreen AMA1-biotinylated RON2 peptide binding. AID 720542. Potency, µM (highest dose often 58.2 µM), for inactives: at the highest dose activity change, negative = inhibition, actives largely listed as inhibitors;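 further: 0% = vehicle wells and -100% = peptide control; nearly all actives have a fitted effect of over 45% in size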
#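 AMA1 (3D7) with his tag at 25 nM final met compounds first, then biotinylated RON2 peptide at 25 nM; detection used donor plus acceptor beads, 10 µg/mL apiece, read by AlphaScreen after 30 min at room temperature.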
# * = called active by the depositor; ? = inconclusive; / = not tested or not shown; [ ] = remark or other dose. The call rests on the fitted dose curve; in most records, active means well fitted curve in the direction sought with a large enough effect; inconclusive means small, poorly fitted or top-dose-only effect, or another doubt; inactive means no such curve, though single readings can be large; an effect the other way counts as inactive or inconclusive. Unless noted, on the % scale 0 is the no-effect control and ±100 the full control effect; potency means the concentration at half of the fitted maximal effect.
SMILES,Pf growth 48h,AmpC no deterg,AmpC inh detg,HCV inhibitor,Pf growth 96h,AMA1 RON2 block
COc1ccc(S(=O)(=O)NC2CCCCC2)cc1-n1cnnn1,0%,-14%,3%,17%,2.6µM*,17%
Cc1ccc(C(=O)N2CCN(c3ccc(NC(=O)c4cccnc4Cl)cc3)CC2)cc1,?,52%,?,-6%,-53%,6%
O=C(c1cc(-c2ccncc2)nc2ccccc12)N1CCOCC1,10%,-13%,0%,15%,8%,10%
CCN(CC)CCCN(C(=O)c1ccc(OC)cc1)c1nc(-c2ccc(OC)cc2)cs1,1.3µM*,179%,-15%,?,-29%,-11%
COc1ccc(Cn2ccc3nc(C)c(C(=O)N4CCN(c5cc(C)ccc5C)CC4)cc3c2=O)cc1,/,/,22%,/,/,/
N=c1c2c(ncn1Cc1ccco1)Oc1ccc3ccccc3c1C2c1ccccc1 (stereo unspecified),10µM*,-13%,?,?,?,-24%
CCOC(=O)c1c(CSc2ccccc2)oc2cc(Br)c(O)c(CN(C)C)c12,2.6µM*,134%,0%,?,?,7%
COc1cccc(C(c2sc3nc(-c4ccco4)nn3c2O)N2CCN(c3ccccc3F)CC2)c1 (stereo unspecified),/,/,5%,/,/,/
Cc1c(C(=O)NCc2cccnc2)sc2nc(-c3ccc(F)cc3)cn12,0%,167%,3%,11µM*,?,0%
CCOC(=O)c1cccc(NS(=O)(=O)c2cc3c(cc2C)NC(=O)CO3)c1,/,/,19%,/,/,/
COc1ccccc1CN(Cc1cc2cc(C)ccc2[nH]c1=O)Cc1nnnn1Cc1ccco1,12µM*,-10%,-14%,13µM*,3.3µM*,-8%
CCc1cc2c(cc3c(=O)n(CC(=O)NCCc4ccccc4)ncn32)s1,/,/,0%,/,/,/
CCc1ccc(C2c3[nH]c4ccccc4c3CCN2C(=O)CN2CCN(CC)CC2)cc1 (stereo unspecified),10µM*,223%,8%,?,?,?
CCOC(=O)c1[nH]c2ccc(F)cc2c1NC(=O)CN1CCc2cc(OC)c(OC)cc2C1,12µM*,118%,?,/,?,/
CC(NCC(=O)Nc1cc(S(=O)(=O)N2CCOCC2)ccc1N1CCOCC1)c1ccco1 (stereo unspecified),?,110%,-8%,-1%,5.9µM*,7%
CCN(CC)S(=O)(=O)c1ccc(N2CCOCC2)c(NC(=O)CCOc2ccccc2)c1,9.3µM*,87%,-2%,-24%,?,-7%
Cc1csc(CN(C)C(=O)CC2C(=O)NCCN2Cc2ccc(F)c(F)c2)n1 (stereo unspecified),7%,42%,2%,4%,13µM*,-5%
OC(COc1ccc(Cl)cc1)CN1CCN(c2ccccn2)CC1 (stereo unspecified),/,/,/,?,/,-1%
Cc1ccc(CNC(=O)C2CCCN(c3nc4ccccc4o3)C2)cc1 (stereo unspecified),0%,-5%,-14%,-3%[8.37 µM],0%,-6%
CC12CN3CC(C)(CN(C1)C3c1ccc([N+](=O)[O-])o1)C2=O (stereo unspecified),14%,-13%,-9%,24%,27%,-9%
O=C(NCc1cccc(F)c1)c1ccc(CS(=O)c2ccccc2Cl)o1 (stereo unspecified),/,/,17%,/,/,/
CCOC(=O)c1ccc(S(=O)(=O)N2CCN(C(=O)c3cc4ccccc4o3)CC2)cc1,9.3µM*,-8%,0%,5%,?,-1%
CCc1ccc(-c2cc3c(=O)n(CC(=O)NCCN4CCCCC4C)nc(C)n3n2)cc1 (stereo unspecified),?,12%,-6%,11µM*,-13%,13%
CCCC(=O)Nc1ccc(C2C(=O)c3ccccc3C2=O)cc1,123%,0%,-8%,5µM*,0%,5%
CCN1CCN(C(c2ccccc2)c2sc3nc(-c4ccco4)nn3c2O)CC1 (stereo unspecified),/,/,-1%,/,/,/
SMILES,Pf growth 48h,AmpC no deterg,AmpC inh detg,HCV inhibitor,Pf growth 96h,AMA1 RON2 block
O=C(Nc1ccc2c(c1)CCC2)C1CCN(c2c3c(nc4ncnn24)CCC3)CC1,12µM*,90%,-12%,4.5µM*,-9%,-1%
CCCN1CCN(CCNC(=O)Nc2ccc(OC)c(OC)c2)CC1,/,/,24%,/,/,/
CN1c2ccc([N+](=O)[O-])cc2CC2(C(=O)NC(=O)N(c3ccccc3)C2=O)C1c1ccccc1 (stereo unspecified),3.3µM*,-16%,-14%,11%,2.9µM*,11%
CC1=C(c2ccc(C)c(C)c2)S(=O)(=O)N(Cc2ccc(C(=O)NCc3ccc(C)cc3)cc2)C1=O,/,/,-5%,/,/,/
Cc1ccc(C(=O)NCc2ccco2)cc1S(=O)(=O)N1CCCC1,12µM*,?,3%,2%,27%,-5%
Cc1ccc(C(=O)Nc2ccccc2C(=O)O)cc1S(=O)(=O)N1CCCCCC1,/,/,3%,/,/,/
CC(=O)Nc1ccc(-c2csc(N3CCC(C(N)=O)CC3)n2)cc1,?,/,/,/,-5%,/
CSc1ccc(CNC(=O)Cn2nc(C)c3c(C)n(-c4ccc(C)cc4)nc3c2=O)cc1,32%,-16%,-1%,12%,2.6µM*,13%
Nc1nc(Nc2ccccc2)nc2ccccc12,3.3µM*,-27%,-9%,7%,?,-9%
COc1cccc(OCCSc2nc3ccccc3n2CC(=O)N2CCCCC2)c1,/,/,-4%,/,/,/
CCN1CCN(S(=O)(=O)c2ccc(S(=O)(=O)N(CC)Cc3ccccc3)cc2)CC1,13µM*,28%,-13%,-11%,?,-8%
CCc1cccc(NC(=O)Cn2c(-c3ccc(F)cc3)cc(C(C)=O)c2C)c1,/,/,-5%,/,/,/
Cc1ccccc1NC(=O)c1sc2nc3c(cc2c1N)CCCC3,/,/,0%,/,/,/
CC(Sc1nc(-c2ccccc2)cc(C(F)(F)F)n1)C(=O)NCc1ccco1 (stereo unspecified),?,-14%,-7%,11µM*,/,-1%
COc1cc(OC)c(NC(=O)NCc2cccn2Cc2ccccc2)cc1Cl,/,/,24%,/,/,/
CCOC(=O)c1c(CN(CC)CC)oc2ccc(OC)cc12,?,2%,-9%,-5%,15µM*,3%
O=C(c1ccccc1)c1ccc(NCCCn2ccnc2)c([N+](=O)[O-])c1,?,29%,-3%,35µM*,12µM*,-11%
CN(C(=O)c1cc(-c2ccccc2O)on1)c1ccccc1,/,/,-2%,/,/,/
CC1=Nc2cc(C(=O)NCc3ccco3)ccc2Sc2ccc(C)cc21,4.1µM*,-37%,-6%,?,1.9µM*,-23%
CCn1cc2nc(SCc3cc(C)ccc3C)n(Cc3ccc(OC)cc3)c(=O)c2n1,/,/,5%,/,/,/

# Assay outcomes from PubChem.
